A number with no mark means an inactive call. Where a call stands in place of a potency, no number is given. Calls of active or inactive are those of the source. The call rests on the fitted dose curve; in most records, active means well fitted curve in the direction sought with a large enough effect in the repeat runs; inconclusive means weak or mixed curves; inactive means flat fitted curve, though single readings scatter.

The first experiment can be described thus: qHTS assay to test for compound auto fluorescence at 590 nm (red) in HEK293 cell free culture (AID 720683). The settings on record: cell-free medium autofluorescence, Ex540/Em590 red; series mostly up to 91.3 µM. The method, boiled down:
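Red-channel autofluorescence of compounds in culture medium (DMEM, 10% FBS), no cells, measured at 540/590 nm. Rose Bengal sodium is the reference fluorophore for equivalence.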
For orientation: Quantitative high-throughput screening tests each substance at several concentrations.
With `O=S(=O)(Oc1ccc(Cl)cc1)c1ccccc1`, the Potency entry was “inactive”.

With `CN1CCN(C(c2ccccc2)c2ccccc2)CC1`, the fluorescence, % of fluorescent control is 0.0321% [at 18.6 µM].

`COS(=O)(=O)C(F)(F)F`: the Potency entry was “inactive”.

`C=C(C)C(=O)OCC`: the Potency result is “inactive”.

Take `CCC(Cl)CCC(Cl)C(Cl)CC(Cl)C(Cl)C(Cl)CCl` (stereo unspecified): the Potency entry was “inactive”.

As for `O=[N+]([O-])c1ccc2[nH]ncc2c1`, the Potency result is “inactive”.

As to `O=S(c1cc(Cl)cc(Cl)c1O)c1cc(Cl)cc(Cl)c1O`, the Potency result was “inactive”.

As to `Clc1ccc(Cn2c(CN3CCCC3)nc3ccccc32)cc1`, the fluorescence, % of fluorescent control was 0.147% [at 18.6 µM].

On to `O=C1c2ccccc2S(=O)(=O)N1CCCCN1CCN(c2ncccn2)CC1`, for which the Potency entry is “inactive”.

As for `C/C(=C(\CCOP(=O)(O)O)SC(=O)c1ccccc1)N(C=O)Cc1cnc(C)nc1N`, the fluorescence, % of fluorescent control was -0.0062% [at 18.6 µM].

For `CCC(C)(C)CC`, the Potency result is “inactive”.

With `NC(=O)C(c1ccccc1)(c1ccccc1)[C@@H]1CCN(CCc2ccc3c(c2)CCO3)C1`, the Potency entry is “inactive”.

On to `O=C(c1ccc(F)cc1)C1CCN(CCn2c(=S)[nH]c3ccccc3c2=O)CC1`, for which the Potency entry was “inactive”.

As to `COc1ccc(C(=O)c2ccc(OC)cc2O)c(O)c1`, the Potency result is “inactive”.

As for `CCCCC(CC)COC(=O)CCCCCCCCC(=O)OCC(CC)CCCC` (stereo unspecified), the Potency result is “inactive”.

Take `c1ccc(CNCCNCc2ccccc2)cc1`: the Potency result was “inactive”.

For `C#CCN(C)CCCOc1ccc(Cl)cc1Cl`, the Potency entry was “inactive”.

In the case of `CC(=O)c1ccc2c(c1)N(CCCN(C)C)c1ccccc1S2`, the fluorescence, % of fluorescent control is -0.0325% [at 18.6 µM].

For the molecule `CCCCCCCCCCCCCCCCCCOS(=O)(=O)O`, the Potency result is “inactive”.

As for `Brc1c2ccccc2cc2ccccc12`, the Potency entry is “inactive”.

For `O=C(NCCO[N+](=O)[O-])c1cccnc1`, the Potency result is “inactive”.

For the molecule `CCOc1ccc(O)cc1`, the Potency entry is “inactive”.

`C=C1[C@H]2CC[C@@H]3[C@H]2C(C)(C)CCC[C@]13C`: the Potency entry was “inactive”.

`CCCCC(CC)CN1C(=O)C2C3C=CC(C3)C2C1=O` (stereo unspecified): the Potency entry was “inactive”.

For the molecule `CC(C)CC(=O)C1C(=O)c2ccccc2C1=O`, the Potency result is “inactive”.

`CC1OC(=O)C(C)OC1=O` (stereo unspecified): the Potency result is “inactive”.

`OC(CN1CCC(Cc2ccc(F)cc2)CC1)c1ccc(Cl)cc1` (stereo unspecified): the Potency result was “inactive”.

Regarding `CCCCC(=O)OCC(=O)[C@H]1[C@H](C)C[C@H]2[C@@H]3C[C@H](F)C4=CC(=O)C=C[C@]4(C)[C@@]3(F)[C@@H](O)C[C@@]21C`, the Potency entry is “inactive”.

As for `CC(C)C[C@H]1C(=O)N2CCC[C@H]2[C@]2(O)O[C@](NC(=O)[C@@H]3C=C4c5cccc6[nH]c(Br)c(c56)C[C@H]4N(C)C3)(C(C)C)C(=O)N12`, the Potency entry is “inactive”.

As to `CC(C)(CO)[N+](=O)[O-]`, the Potency entry was “inactive”.

Turning to `O=C(OCCc1ccccc1)c1ccccc1`, the Potency result was “inactive”.

In the case of `COc1ccc(S(=O)(=O)N2C(=O)[C@@](c3ccccc3OC)(N3C[C@H](O)C[C@H]3C(=O)N(C)C)c3cc(Cl)ccc32)c(OC)c1`, the Potency entry was “inactive”.

Consider `O=C1OC(CN2CCOCC2)CN1/N=C/c1ccc([N+](=O)[O-])o1` (stereo unspecified), for which the fluorescence, % of fluorescent control was 0.0972% [at 18.6 µM].

Regarding `OC[C@H]1O[C@@H](OCCc2ccc(O)cc2)[C@H](O)[C@@H](O)[C@@H]1O`, the Potency result is “inactive”.

Turning to `Cc1[nH]c(C)c(Cl)c(=O)c1Cl`, the Potency result was “inactive”.

Consider `CCCCCCCN`, for which the Potency result was “inactive”.

For the molecule `C[Si](C)(CCCN)O[Si](C)(C)CCCN`, the Potency result was “inactive”.

As to `CCOC(=O)C(F)(F)F`, the Potency entry was “inactive”.

Another experiment in a line: qHTS assay to test for compound auto fluorescence at 590 nm (red) in HepG2 cell free culture (AID 720684). As to conditions: cell-free medium autofluorescence, red 540/590 nm; series mostly up to 91.3 µM. The procedure, abridged: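 No cells present: MEM + 10% FBS only. Compound pinned in, red label read (540/590 nm). Activity = fluorescence equivalent to Rose Bengal sodium.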
Turning to `O=S(=O)(Oc1ccc(Cl)cc1)c1ccccc1`, the Potency result was “inactive”.

Turning to `CN1CCN(C(c2ccccc2)c2ccccc2)CC1`, the fluorescence, % of Rose Bengal was -0.0854% [at 18.6 µM].

Take `COS(=O)(=O)C(F)(F)F`: the Potency result was “inactive”.

For the molecule `C=C(C)C(=O)OCC`, the Potency entry was “inactive”.

Turning to `CCC(Cl)CCC(Cl)C(Cl)CC(Cl)C(Cl)C(Cl)CCl` (stereo unspecified), the Potency entry is “inactive”.

`O=[N+]([O-])c1ccc2[nH]ncc2c1`: the Potency result was “inactive”.

Take `O=S(c1cc(Cl)cc(Cl)c1O)c1cc(Cl)cc(Cl)c1O`: the Potency result is “inactive”.

On to `Clc1ccc(Cn2c(CN3CCCC3)nc3ccccc32)cc1`, for which the fluorescence, % of Rose Bengal is -0.0239% [at 18.6 µM].

As for `O=C1c2ccccc2S(=O)(=O)N1CCCCN1CCN(c2ncccn2)CC1`, the Potency entry is “inactive”.

As to `C/C(=C(\CCOP(=O)(O)O)SC(=O)c1ccccc1)N(C=O)Cc1cnc(C)nc1N`, the fluorescence, % of Rose Bengal is 0.0762% [at 18.6 µM].

On to `CCC(C)(C)CC`, for which the Potency result was “inactive”.

As to `NC(=O)C(c1ccccc1)(c1ccccc1)[C@@H]1CCN(CCc2ccc3c(c2)CCO3)C1`, the Potency entry was “inactive”.

Regarding `O=C(c1ccc(F)cc1)C1CCN(CCn2c(=S)[nH]c3ccccc3c2=O)CC1`, the Potency result was “inactive”.

On to `COc1ccc(C(=O)c2ccc(OC)cc2O)c(O)c1`, for which the Potency entry is “inactive”.

Regarding `CCCCC(CC)COC(=O)CCCCCCCCC(=O)OCC(CC)CCCC` (stereo unspecified), the Potency entry is “inactive”.

Turning to `c1ccc(CNCCNCc2ccccc2)cc1`, the Potency result is “inactive”.

On to `C#CCN(C)CCCOc1ccc(Cl)cc1Cl`, for which the Potency entry is “inactive”.

`CC(=O)c1ccc2c(c1)N(CCCN(C)C)c1ccccc1S2`: the fluorescence, % of Rose Bengal was 0.233% [at 18.6 µM].

Turning to `CCCCCCCCCCCCCCCCCCOS(=O)(=O)O`, the Potency entry was “inactive”.

Regarding `Brc1c2ccccc2cc2ccccc12`, the Potency entry is “inactive”.

Consider `O=C(NCCO[N+](=O)[O-])c1cccnc1`, for which the Potency result is “inactive”.

Consider `CCOc1ccc(O)cc1`, for which the Potency result is “inactive”.

In the case of `C=C1[C@H]2CC[C@@H]3[C@H]2C(C)(C)CCC[C@]13C`, the Potency result was “inactive”.

`CCCCC(CC)CN1C(=O)C2C3C=CC(C3)C2C1=O` (stereo unspecified): the Potency entry is “inactive”.

With `CC(C)CC(=O)C1C(=O)c2ccccc2C1=O`, the Potency entry is “inactive”.

As to `CC1OC(=O)C(C)OC1=O` (stereo unspecified), the Potency result is “inactive”.

Consider `OC(CN1CCC(Cc2ccc(F)cc2)CC1)c1ccc(Cl)cc1` (stereo unspecified), for which the Potency result was “inactive”.

With `CCCCC(=O)OCC(=O)[C@H]1[C@H](C)C[C@H]2[C@@H]3C[C@H](F)C4=CC(=O)C=C[C@]4(C)[C@@]3(F)[C@@H](O)C[C@@]21C`, the Potency result was “inactive”.

Regarding `CC(C)C[C@H]1C(=O)N2CCC[C@H]2[C@]2(O)O[C@](NC(=O)[C@@H]3C=C4c5cccc6[nH]c(Br)c(c56)C[C@H]4N(C)C3)(C(C)C)C(=O)N12`, the Potency result is “inactive”.

As to `CC(C)(CO)[N+](=O)[O-]`, the Potency entry was “inactive”.

As for `O=C(OCCc1ccccc1)c1ccccc1`, the Potency entry was “inactive”.

Regarding `COc1ccc(S(=O)(=O)N2C(=O)[C@@](c3ccccc3OC)(N3C[C@H](O)C[C@H]3C(=O)N(C)C)c3cc(Cl)ccc32)c(OC)c1`, the Potency entry was “inactive”.

`O=C1OC(CN2CCOCC2)CN1/N=C/c1ccc([N+](=O)[O-])o1` (stereo unspecified): the fluorescence, % of Rose Bengal was 0.113% [at 18.6 µM].

As for `OC[C@H]1O[C@@H](OCCc2ccc(O)cc2)[C@H](O)[C@@H](O)[C@@H]1O`, the Potency entry was “inactive”.

With `Cc1[nH]c(C)c(Cl)c(=O)c1Cl`, the Potency result was “inactive”.

`CCCCCCCN`: the Potency entry was “inactive”.

For the molecule `C[Si](C)(CCCN)O[Si](C)(C)CCCN`, the Potency entry is “inactive”.

Consider `CCOC(=O)C(F)(F)F`, for which the Potency entry is “inactive”.

The values above are taken from PubChem BioAssay (Tox21).
